The record followed here is PubChem BioAssay (EPA / NIEHS).

As a reminder, the AC50 is the midpoint of the concentration-response curve, whichever way the signal moves.

Activity calls are given as the source filed them. How the source made its calls: active means hit-call score of the fitted dose curve at least 0.9, where 1 is the maximum; inactive means score below 0.9.

This experiment is described as follows: CEETOX_H295R_OHPROG: CeeTox H295R High-throughput Steroidogenesis Assay for OH-Progesterone (OHPROG) (AID 2283435). Particulars: actives raise or lower the signal. Here is the method:
CEETOX_H295R is a cell-based, multiplexed-readout assay that uses H295R, a human adrenal gland cell line, with measurements taken at 48 hours after chemical dosing in a 96-well plate.CEETOX_H295R_OHPROG is one of 23 assay component(s) measured or calculated from the CEETOX_H295R assay. It is designed to make measurements of hormone induction, a form of inducible reporter, as detected with absorbance signals by HPLC-MS-MS technology.Data from the assay component CEETOX_H295R_OHPROG was analyzed into 1 assay endpoint. This assay endpoint, CEETOX_H295R_OHPROG, was analyzed with bidirectional fitting relative to DMSO as the negative control and baseline of activity. Using a type of inducible reporter, gain or loss-of-signal activity using HPLC-MS-MS was used to understand synthesis of 17alpha-hydroxyprogesterone in H295R cell line at 48hr of chemical exposure. To generalize the intended target to other relatable targets, this assay endpoint is annotated to the steroid hormone intended target family, where the subfamily is progestagens.
Cell culture and media preparation procedures were conducted in accordance with OECD Test No. 456 guidelines, with minor modifications. H295R cells (ATCC CRL-2128) were expanded for 5 passages and frozen in batches in liquid nitrogen. Prior to the steroidogenesis assay, H295R cells were thawed and passed at least 4 times. The maximum passage was 10. Cells were maintained in a 1:1 mixture of DMEM/F12 supplemented with 5ml/L ITS+ Premix (BD Bioscience) and 12.5 ml/L Nu-Serum (BD Bioscience). After seeding cells into 96-well plates at 50-60% confluency, cells were allowed to adhere overnight. Prior to chemical testing, culture medium was replaced with 175 uL medium containing 10 uM forskolin to stimulate steroidogenesis for 48 hours. Following prestimulation, forskolin medium was replaced with medium containing test chemical solubilized in DMSO (ensuring a final concentration of 0.1% DMSO). Test chemicals were incubated for 48 hours, then the medium was removed and split into 2 vials containing approximately 75uL each, and stored at -80 C prior to hormone analysis. For steroid quantification, media samples were shipped to OpAns, LLC (Durham, NC) on dry ice, and samples were thawed to room temperature prior to liquid-liquid extraction. Steroid hormones were extracted from media samples using methyl tertbutyl ether (MTBE). An extra derivatization with dansyl chloride was included for estrogen (estrone and estradiol) detection only. Steroid hormones were separated by HPLC, eluted using a reverse phase C18 gradient with electrospray positive ionization, followed by quantification by tandem mass spectrometry (MS/MS). Data were acquired on a MassHunter Workstation Acquisition version B03.01 (Agilent Technologies, Inc.) and processed using MassHunter Quantitative Analysis for QQQ. Accuracy was determined for each hormone analyte from 3 standards to determine upper and lower limits of quantification (ULOQ and LLOQ, respectively) using a 7-point standard curve. Precision and accuracy of the extraction and quantification methods were calculated as the percent relative standard deviation (%RSD) of the spiked standards and percent spiked standard recovered, respectively. […] Test medium was removed following chemical exposure, and cell viability was evaluated in the same wells by MTT. MTT procedures were as follows: after removal of test medium, 500 uL of 0.5 mg/ml of 3-[4,5-dimethylthiazol-2-y]2,5-diphenyltetrazoliumbromide solution was added to the cells. Following a 4-hour incubation at 37 C and 5% CO2 to allow formazan-crystal formation, the MTT solution was removed and blue formazan salt crystals were solubilized using 500uL anhydrous isopropanol with shaking for 20 minutes. Absorbance was read at 570 and 650nm using a Packard Fusion microplate reader. Background correction of absorbance units was used to determine percent change relative to controls. […]
On to `CCCCCCCCCCCCCCO`, for which the outcome was inactive.
With `c1ccc2c(c1)-c1cccc3c1c-2cc1ccccc13`, the AC50 was 3.71 µM (active).
On the same count and under the same terms, then `CCn1nc(C)c2c1C(=O)NCC(c1ccc(O)cc1)=N2`, with 2.63 µM (active).
`CCCCCCCCN(C)C`: the compound was called inactive.
Still for that read-out and setting: as for `C[C@@H](Oc1ccc(CNC(=O)c2cccnc2Oc2ccc3c(c2)OCO3)c(F)c1)C(=O)O`, the entry is “inactive”.
Take `OCc1c[nH]c2ccccc12`: the AC50 was 15.8 µM (active).
As to `C[C@]12C=CC(=O)C=C1CC[C@H]1[C@@H]3C[C@@H](O)[C@](O)(C(=O)CO)[C@@]3(C)C[C@H](O)[C@@]12F`, the call was inactive.
Same read-out and setting: then `CCN(CC)C(=S)SSC(=S)N(CC)CC`, with “inactive”; and `CCCCC(CC)C(=O)OCCOCCOCCOC(=O)C(CC)CCCC` (configuration not stated), with “inactive”.
Turning to `C=CCc1cc(S(=O)(=O)c2ccc(O)c(CC=C)c2)ccc1O`, the half-maximal activity concentration (AC50) is 0.165 µM (active).
As to `Nc1ccn([C@@H]2O[C@H](CO)[C@@H](O)[C@@H]2O)c(=O)n1`, the call was inactive.
Still for that read-out and setting: then `CCCOc1ccc(S(=O)(=O)N2CCN(CC)CC2)cc1-c1nc2c(CC)n(Cc3ccccn3)nc2c(=O)[nH]1`, with “inactive”; and `CC(C)c1nnc2ccc(-c3ocnc3-c3cc(F)ccc3F)cn12`, with “inactive”.
As to `CCOc1ccc2[nH]cc(C(=O)NCc3ccccc3)c(=O)c2n1`, the AC50 was 68.1 µM (active).
For the compound `COc1cc2c(c(OC)c1OC)-c1ccc(OC)c(=O)cc1[C@@H](NC(C)=O)CC2`, the result was inactive.
For the compound `CCCCCCCC1CCC(=O)O1` (configuration not stated), the outcome was inactive.
In the case of `CC[C@H](C)C(=O)O[C@H]1C[C@H](O)C=C2C=C[C@H](C)[C@H](CC[C@@H](O)C[C@@H](O)CC(=O)O)[C@H]21`, the AC50 is 5.55 µM (active).
